Assay results published in PubChem BioAssay (Tox21).
Records with an inconclusive call do not appear. The source made the active and inactive calls. Unless noted, the call rests on the fitted dose curve; in most records, active means well fitted curve in the direction sought with a large enough effect in the repeat runs; inconclusive means weak or mixed curves; inactive means no such curve, though single readings can be large; an effect the other way counts as inactive or inconclusive.

How the values were obtained:
[1] = qHTS assay to identify small molecule antagonists of the estrogen related receptor (ERR) signaling pathway from Tox21 library - cell viability counter screen (AID 1224834); further: nearly all actives have a fitted effect of over 30% in size; further: potency means the concentration at half of the fitted maximal effect
In short: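 Seeded ERR cells were rested 6 h at 37 C/5% CO2 before compounds, positive and negative controls or DMSO were added. Incubation continued for 17.5 h, and viability was then quantified by CellTiter-Fluor fluorescence.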

[2] = target: Luciferin 4-monooxygenase (Photinus pyralis) (UniProt P08659); assay: qHTS assay to identify small molecule inhibitors of firefly luciferase (AID 1224835); further: nearly all actives have a fitted effect of over 25% in size
In short: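 Biochemical qHTS: compounds run as interplate titrations against purified firefly enzyme, with D-luciferin and ATP each at its KM concentration. Light output recorded by CCD imaging.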

[3] = qHTS assay to identify small molecule agonists of the constitutive androstane receptor (CAR) signaling pathway - cell viability counter screen (AID 1224836); further: nearly all actives have a fitted effect of over 45% in size; further: potency means the concentration at half of the fitted maximal effect
In short: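 HepG2 cells stably carrying hCAR and a CYP2B6-2.2kb reporter; 15-concentration compounds plus PK11195 (final 0.75 uM), 23 hr at 37 C/5% CO2. Viability read by CellTiter-Fluor fluorescence.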

[4] = target: Nuclear receptor subfamily 1 group I member 3 (Homo sapiens) (UniProt Q14994); assay: qHTS assay to identify small molecule antagonists of the constitutive androstane receptor (CAR) signaling pathway (AID 1224838);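 further: HepG2 cells stably expressing hCAR with CYP2B6 luciferase reporter stimulated by CITCO; nearly all actives have a fitted effect of over 40% in size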; further: potency means the concentration at half of the fitted maximal effect
In short: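 Human hepatoma HepG2 cells expressing hCAR and a CYP2B6 promoter (2.2 kb) luciferase construct; compound titration (15 points) with 50 nM CITCO final, 24 h at 37 C/5% CO2; luminescence via ONE-Glo after 30 min at room temperature.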

[5] = target: Nuclear receptor subfamily 1 group I member 3 (Homo sapiens) (UniProt Q14994); assay: qHTS assay to identify small molecule agonists of the constitutive androstane receptor (CAR) signaling pathway (AID 1224839); further: nearly all actives have a fitted effect of over 15% in size; further: potency means the concentration at half of the fitted maximal effect;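 on activation: HepG2 cells stably carrying human CAR and a CYP2B6 luciferase reporter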
In short: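 HepG2 cells stably co-transfected with hCAR and a CYP2B6-2.2kb luciferase reporter; compounds at 15 concentrations with 0.75 uM PK11195 present. After 24 hr at 37 C, luciferase read by ONE-Glo luminescence.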

[6] = qHTS assay to identify small molecule antagonists of the estrogen related receptor signaling pathway with the pleiotropic PPARgamma coactivator (PGC) from Tox21 10K library - cell viability counter screen (AID 1224840; active means well fitted cell-killing curve with a large enough effect in the repeat runs, not every such curve was filed as active; further: nearly all actives have a fitted effect of over 40% in size; further: potency means the concentration at half of the fitted maximal effect)
In short: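 Seeded PGC/ERR cells (2,000/well, 6 h, 37 C/5% CO2) get compound by pin tool; 17.5 h incubation at 37 C; CellTiter-Fluor added, 30 min, fluorescence measured.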

[7] = qHTS assay to identify small molecule antagonists of the estrogen related receptor signaling pathway with the pleiotropic PPARgamma coactivator (PGC) from Tox21 10K library (AID 1224841; call rule not given here; further: actives are mostly falling curves and most rising ones were filed inactive; nearly all actives have a fitted effect of over 50% in size; further: potency means the concentration at half of the fitted maximal effect)
In short: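 Test chemicals dissolved in DMSO were applied to pre-incubated (6 h) PGC/ERR cells at 2,000 cells/well for an 18 h, 37 C treatment; reporter luminescence was then read using One-Glo.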

[8] = qHTS assay to identify small molecule agonists of the estrogen related receptor signaling pathway with the pleiotropic PPARgamma coactivator (PGC) from Tox21 10K library (AID 1224842); further: nearly all actives have a fitted effect of over 15% in size
In short: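 PGC/ERR reporter cell line, 2,000 cells per well, incubated 6 h at 37 C before 23 nL compound in DMSO was added. After 18 h at 37 C, One-Glo luminescence read following 30 min at room temperature.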

[9] = qHTS assay to identify small molecule agonists of the hypoxia (HIF-1) signaling pathway - cell viability counter screen (AID 1224844; calls by dose curve; further: nearly all actives have a fitted effect of over 50% in size; further: potency means the concentration at half of the fitted maximal effect)
In short: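 HRE-bla ME-180; 0.5% dFBS; cpd 17 h, 37C, 5% CO2; CellTiter-Glo lum., 30 min RT, post-FRET read, same wells.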

[10] = qHTS assay to identify small molecule agonists of H2AX (AID 1224845; active means well fitted activation curve with a large enough effect in the signal ratio in the repeat runs, not every such curve was filed as active; the % refers to the signal ratio; further: potency means the concentration at half of the fitted maximal effect)
In short: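 Wild-type CHO-K1 cells, plated overnight, exposed 3hr at 37C to 15 concentrations (0.76% DMSO final). Lysed, then HTRF anti-pH2AX (S139) cryptate and anti-H2AX-d2 antibodies, 24 hr room temperature; 665/620 nm emission read.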

[11] = qHTS assay to identify small molecule agonists of H2AX - cell viability counter screen (AID 1224847; calls by dose curve; further: nearly all actives have a fitted effect of over 30% in size; further: potency means the concentration at half of the fitted maximal effect)
In short: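 CHO-K1 cells plated overnight at 37C, then exposed 3 h at 37C to compounds at 15 concentrations (0.76% DMSO final). Viability by CellTiter-Glo luminescence after 30 min at room temperature.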

[12] = qHTS assay to identify small molecule antagonists of the estrogen related receptor (ERR) signaling pathway from Tox21 library (AID 1224848); further: nearly all actives have a fitted effect of over 50% in size; further: potency means the concentration at half of the fitted maximal effect
In short: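 Compounds dissolved in DMSO are pin-transferred onto ERR reporter cells (2,000 per well) that have settled for 6 h at 37 C. Plates then incubate 18 h at 37 C before ONE-Glo luciferase reagent and a luminescence read 30 min later.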

[13] = qHTS assay to identify small molecule agonists of the estrogen related receptor (ERR) signaling pathway from Tox21 library (AID 1224849; calls by dose curve; further: nearly all actives have a fitted effect of over 15% in size); conditions: ERR reporter cell line, ONE-Glo luciferase, 18 h; at 92.4 µM (top of the series) unless noted
In short: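 Tox21 compounds tested for ERR agonism in an NTP reporter cell line: 18 h treatment at 37 C, then ONE-Glo luminescence.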

[14] = qHTS RealTime-Glo MT Cell Viability Assay in HEK293 cells - 32 hour (AID 1224868); further: nearly all actives have a fitted effect of over 50% in size; further: potency means the concentration at half of the fitted maximal effect
In short: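 Tox21 10K qHTS, HEK293, 600 cells/well, RealTime-Glo reagent co-dispensed with cells; 5 h preincubation, compound by pintool, 37 C, luminescence at 0–40 h.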

[15] = A CellTox Green Cytotoxicity Assay to monitor cytotoxicity in HEK293 cells - 0 hour (AID 1224869); further: nearly all actives have a fitted effect of over 50% in size; further: potency means the concentration at half of the fitted maximal effect
In short: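 Tox21 screen in HEK293: membrane-impermeant cyanine dye fluoresces on binding dead-cell DNA; compound pinned 5 h post-seeding, plates held at 37 C, signal read repeatedly through 40 h.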

[16] = qHTS RealTime-Glo MT Cell Viability Assay in HepG2 cells - 40 hour (AID 1224870); further: nearly all actives have a fitted effect of over 50% in size; further: potency means the concentration at half of the fitted maximal effect
In short: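 HepG2 cells (600/well) mixed with RealTime-Glo MT reagent, settled 5 h at 37 C/5% CO2 before compound addition. Nonlytic NanoLuc luminescence from viable-cell prosubstrate reduction read repeatedly during 40 h treatment at 37 C.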

[17] = target: Thyrotropin receptor (Homo sapiens) (UniProt P16473); assay: qHTS assay to identify small molecule agonists of the thyroid stimulating hormone receptor (TSHR) signaling pathway (AID 1224843; calls by dose curve; further: nearly all actives have a fitted effect of over 45% in size; further: potency means the concentration at half of the fitted maximal effect)
In short: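 HEK293/TSHR, 800 cells/well; cpd 30 min RT; add cAMP-d2 + anti-cAMP-cryptate, 1 h RT; fluorescence read on plate reader. 15-pt titration, n=3.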

[18] = qHTS assay to identify small molecule agonists of the hypoxia (HIF-1) signaling pathway (AID 1224846; active means well fitted activation curve with a large enough effect in the signal ratio in the repeat runs, not every such curve was filed as active; the % refers to the signal ratio)
In short: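 Reporter induction in HRE-bla ME-180 cells is taken as agonism: cells sit 5 hrs after plating, receive compounds or DMSO only, incubate 17 hrs at 37C under 5% CO2, and are loaded with CCF4-AM for beta-lactamase FRET measurement.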

[19] = qHTS RealTime-Glo MT Cell Viability Assay in HepG2 cells - 24 hour (AID 1224867); further: nearly all actives have a fitted effect of over 50% in size; further: potency means the concentration at half of the fitted maximal effect
In short: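 Cells + NanoLuc/prosubstrate dispensed (600 cells/well) → 5 h at 37 C/5% CO2 → compounds in DMSO transferred → 40 h incubation at 37 C, luminescence read at 0, 8, 16, 24, 32, 40 h.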

[20] = qHTS assay to identify small molecule antagonists of the constitutive androstane receptor (CAR) signaling pathway - cell viability counter screen (AID 1224837); further: nearly all actives have a fitted effect of over 45% in size
In short: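 To flag cytotoxic false antagonists, HepG2 hCAR/CYP2B6-2.2kb cells were treated 23 hr with 15-concentration compound series and 50 nM CITCO at 37 C/5% CO2; CellTiter-Fluor fluorescence was the measured end point.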
On the % scale 0 is the no-effect control and ±100 the full control effect.

Chain of Luciferin 4-monooxygenase (Photinus pyralis) (P08659 whole entry, looked up): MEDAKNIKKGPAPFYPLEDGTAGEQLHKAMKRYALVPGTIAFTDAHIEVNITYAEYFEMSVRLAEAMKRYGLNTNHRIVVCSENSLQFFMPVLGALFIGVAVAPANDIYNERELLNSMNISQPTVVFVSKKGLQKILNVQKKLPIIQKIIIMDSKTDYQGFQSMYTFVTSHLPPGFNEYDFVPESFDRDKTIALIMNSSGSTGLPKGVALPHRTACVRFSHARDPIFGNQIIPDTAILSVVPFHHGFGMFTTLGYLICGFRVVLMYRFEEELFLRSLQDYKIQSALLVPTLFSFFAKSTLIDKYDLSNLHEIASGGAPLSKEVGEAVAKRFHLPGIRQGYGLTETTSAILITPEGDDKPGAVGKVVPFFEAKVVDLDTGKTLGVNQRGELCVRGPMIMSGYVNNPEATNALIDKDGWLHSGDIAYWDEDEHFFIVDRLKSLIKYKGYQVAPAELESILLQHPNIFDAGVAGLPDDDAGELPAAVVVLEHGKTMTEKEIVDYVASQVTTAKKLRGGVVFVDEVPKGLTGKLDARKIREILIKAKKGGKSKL
Chain of Thyrotropin receptor (Homo sapiens) (P16473 whole entry, looked up): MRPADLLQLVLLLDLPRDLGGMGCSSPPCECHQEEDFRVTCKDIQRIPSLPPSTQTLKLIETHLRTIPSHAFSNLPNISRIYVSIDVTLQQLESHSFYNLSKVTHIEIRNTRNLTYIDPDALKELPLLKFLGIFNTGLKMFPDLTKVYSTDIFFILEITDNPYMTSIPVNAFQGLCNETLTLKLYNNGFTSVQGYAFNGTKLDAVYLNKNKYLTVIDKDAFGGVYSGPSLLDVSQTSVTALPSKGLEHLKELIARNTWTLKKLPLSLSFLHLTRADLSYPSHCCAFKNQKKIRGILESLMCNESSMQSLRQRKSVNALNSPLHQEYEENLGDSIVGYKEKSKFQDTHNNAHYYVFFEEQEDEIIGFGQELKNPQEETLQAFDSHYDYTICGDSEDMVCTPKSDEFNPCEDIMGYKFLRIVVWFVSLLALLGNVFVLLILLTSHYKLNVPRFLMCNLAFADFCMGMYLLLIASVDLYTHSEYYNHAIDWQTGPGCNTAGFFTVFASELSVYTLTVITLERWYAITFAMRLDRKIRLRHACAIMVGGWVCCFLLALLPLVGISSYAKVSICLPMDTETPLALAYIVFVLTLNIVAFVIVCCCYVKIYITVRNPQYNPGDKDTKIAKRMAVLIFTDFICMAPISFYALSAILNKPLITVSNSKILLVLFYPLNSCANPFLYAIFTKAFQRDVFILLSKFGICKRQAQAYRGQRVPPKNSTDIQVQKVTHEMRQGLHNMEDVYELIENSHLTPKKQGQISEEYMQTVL
Chain of Nuclear receptor subfamily 1 group I member 3 (Homo sapiens) (Q14994 whole entry, looked up): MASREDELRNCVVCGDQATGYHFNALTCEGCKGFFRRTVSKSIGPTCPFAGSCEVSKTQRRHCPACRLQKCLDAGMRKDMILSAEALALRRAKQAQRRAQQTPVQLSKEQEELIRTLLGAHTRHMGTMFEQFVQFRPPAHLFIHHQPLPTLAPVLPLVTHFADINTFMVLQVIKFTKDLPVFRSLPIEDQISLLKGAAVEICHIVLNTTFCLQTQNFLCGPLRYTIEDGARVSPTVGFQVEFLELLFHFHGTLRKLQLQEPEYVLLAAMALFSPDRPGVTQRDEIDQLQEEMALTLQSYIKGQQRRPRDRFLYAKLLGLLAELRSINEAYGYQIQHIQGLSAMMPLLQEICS

CCN1CCC2(CC1)COc1cc3c(cc12)N(C(=O)c1ccc(-c2ccc(-c4nnc(C)o4)cc2C)cc1)CC3
inactive: Potency [2] | Potency [5] | Potency [8] | Potency [10] | activity change, positive = activation [13] -74.2% | Potency [15]
active: Potency [1] 17.8 µM | Potency [3] 44.8 µM | Potency [4] 44.8 µM | Potency [6] 17.8 µM | Potency [7] 7.96 µM | Potency [9] 20.2 µM | Potency [11] 104 µM | Potency [12] 10 µM | Potency [14] 11.3 µM | Potency [16] 45.2 µM

Cc1c([N+](=O)[O-])cc2c(c1[N+](=O)[O-])C(C)(C)CC2(C)C
active: Potency [5] 12.2 µM | Potency [7] 30.6 µM | Potency [17] 48.6 µM
inactive: Potency [1] | Potency [2] | Potency [3] | Potency [4] | Potency [6] | Potency [9] | Potency [18] | activity change, positive = activation [13] -30.3% | Potency [19] | Potency [14] | Potency [15] | Potency [16]

ClC(Cl)C(Cl)(Cl)Cl
inactive: Potency [1] | Potency [2] | Potency [3] | Potency [20] | Potency [6] | Potency [17] | Potency [9] | Potency [10] | Potency [18] | Potency [11] | Potency [14] | Potency [15] | Potency [16]

CCC[CH2][Sn]([CH2]CCC)([CH2]CCC)[CH2]CCC
inactive: Potency [2] | Potency [5] | Potency [7] | activity change, positive = activation [13] -63.4%
active: Potency [1] 27.3 µM | Potency [3] 15.4 µM | Potency [4] 9.69 µM | Potency [9] 11 µM | Potency [10] 8 µM | Potency [11] 14.2 µM | Potency [12] 13.7 µM | Potency [19] 6.16 µM | Potency [14] 8.71 µM | Potency [15] 49 µM | Potency [16] 4.9 µM

C=CC(=C)C
inactive: Potency [1] | Potency [2] | Potency [3] | Potency [20] | Potency [6] | Potency [17] | Potency [9] | Potency [18] | Potency [11] | Potency [19] | Potency [14] | Potency [15] | Potency [16]

Cc1cc2c3c(c1)C(c1ccccc1)=N[C@@H](NC(=O)c1ccncc1)C(=O)N3CC2
inactive: Potency [1] | Potency [2] | Potency [3] | Potency [4] | Potency [5] | Potency [6] | Potency [7] | Potency [8] | Potency [17] | Potency [9] | Potency [10] | Potency [18] | Potency [11] | Potency [12] | activity change, positive = activation [13] -15.6% | Potency [19] | Potency [15] | Potency [16]

O=C(O)CCCCCCNC1c2ccccc2CCc2ccccc21
inactive: Potency [1] | Potency [2] | Potency [3] | Potency [20] | Potency [6] | Potency [17] | Potency [9] | Potency [10] | Potency [11] | Potency [19] | Potency [15] | Potency [16]
